Consider eleven molecules from ChEMBL document CHEMBL3988442, “University of Dundee, Small-Polar-MMV Screening Library” (2021).

Common to all, as to set-up: scale not given: direction of the effect not stated beside the values
Test [1] has as its target Protein translocase subunit SecA (Escherichia coli (strain K12)) (UniProt P10408). Description: Assay to Identify E. coli SecA ATPase Inhibitors. Format: functional. The conditions noted are these: 30 µM.
The target of test [2] is T1, Ubiquitin-activating enzyme e1, putative (Leishmania donovani (strain BPK282A1)) (UniProt E9BSI1).
T1 sequence (whole entry): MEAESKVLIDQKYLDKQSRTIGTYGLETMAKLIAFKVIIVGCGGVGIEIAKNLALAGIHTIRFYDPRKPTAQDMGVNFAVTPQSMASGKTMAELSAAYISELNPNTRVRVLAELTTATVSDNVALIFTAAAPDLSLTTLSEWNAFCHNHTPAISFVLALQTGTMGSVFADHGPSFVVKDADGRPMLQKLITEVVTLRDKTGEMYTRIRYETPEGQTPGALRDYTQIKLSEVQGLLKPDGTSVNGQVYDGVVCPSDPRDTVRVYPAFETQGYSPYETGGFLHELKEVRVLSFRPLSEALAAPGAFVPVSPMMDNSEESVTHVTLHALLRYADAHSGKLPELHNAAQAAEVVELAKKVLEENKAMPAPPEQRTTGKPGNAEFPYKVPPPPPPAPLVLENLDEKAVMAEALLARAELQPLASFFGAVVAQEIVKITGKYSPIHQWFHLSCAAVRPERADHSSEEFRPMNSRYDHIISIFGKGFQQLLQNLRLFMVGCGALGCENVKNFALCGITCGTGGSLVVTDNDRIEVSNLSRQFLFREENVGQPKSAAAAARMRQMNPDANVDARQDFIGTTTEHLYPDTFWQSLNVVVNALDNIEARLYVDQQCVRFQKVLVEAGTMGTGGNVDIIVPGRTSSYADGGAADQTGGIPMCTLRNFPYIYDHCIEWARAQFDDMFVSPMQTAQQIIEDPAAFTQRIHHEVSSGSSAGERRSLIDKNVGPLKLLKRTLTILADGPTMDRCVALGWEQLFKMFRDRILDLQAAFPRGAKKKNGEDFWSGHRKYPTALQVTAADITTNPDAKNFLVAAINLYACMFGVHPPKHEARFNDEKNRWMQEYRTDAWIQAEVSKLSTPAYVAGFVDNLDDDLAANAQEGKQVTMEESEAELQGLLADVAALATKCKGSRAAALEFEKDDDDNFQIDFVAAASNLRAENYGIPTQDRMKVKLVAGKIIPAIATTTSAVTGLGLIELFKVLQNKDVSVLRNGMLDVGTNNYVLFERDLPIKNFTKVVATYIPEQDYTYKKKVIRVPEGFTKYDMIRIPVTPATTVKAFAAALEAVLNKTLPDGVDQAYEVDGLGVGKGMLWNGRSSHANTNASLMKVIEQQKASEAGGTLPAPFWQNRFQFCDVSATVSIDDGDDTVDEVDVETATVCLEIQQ
Briefly: Leishmania donovani Ubiquitin Activating Enzyme (LdE1). The class given is functional. The conditions noted are these: 30 µM.

Test [3] has as its target AMP-activated protein kinase, AMPK (Homo sapiens) (UniProt P54646+O43741+P54619+Q9UGJ0+Q9Y478+Q13131+Q9UGI9). Briefly: AMP-dependent Kinase enzyme assay. An in vitro enzyme assay that detects ADP turnover that is directly proportional to AMPK activity. This uses naive AMPK that is activated during the assay with MK-8722. As to conditions: 30 µM. Format: functional.
In test [4] the target is Sialic acid-binding Ig-like lectin 9 (Homo sapiens) (UniProt Q9Y336). Description: Hs-Siglec9 ALPHAscreen SOP 20170721. The conditions noted are these: 10 µM.
The subject of another test is Trypanosoma cruzi. Description: Trypanosoma cruzi phosphomannomutase and mannose-1-phosphate guanylyltransferase assay. Format: functional. As to conditions: 10 µM.
Test [5] concerns the target T2, Arginase-2, mitochondrial (Homo sapiens) (UniProt P78540).
T2 sequence (whole entry): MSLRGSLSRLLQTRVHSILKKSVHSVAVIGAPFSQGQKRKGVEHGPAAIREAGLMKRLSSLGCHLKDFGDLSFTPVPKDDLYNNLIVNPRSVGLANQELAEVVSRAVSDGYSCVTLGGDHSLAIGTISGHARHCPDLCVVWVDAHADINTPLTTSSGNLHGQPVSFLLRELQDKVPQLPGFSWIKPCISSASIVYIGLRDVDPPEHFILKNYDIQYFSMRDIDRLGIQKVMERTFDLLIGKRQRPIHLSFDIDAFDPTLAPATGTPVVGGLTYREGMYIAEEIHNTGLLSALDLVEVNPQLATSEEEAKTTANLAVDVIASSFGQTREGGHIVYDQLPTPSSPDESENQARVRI
Description: in vitro enzyme assay to detect the production of urea directly proportional to the activity of Arginase II. Note: in the data most compounds retested in dose-response had high values. Format: functional. As to conditions: 33.3 µM.

Test [6] deals with T3, Proteasome subunit beta (Trypanosoma cruzi) (UniProt O96673).
T3 sequence (whole entry): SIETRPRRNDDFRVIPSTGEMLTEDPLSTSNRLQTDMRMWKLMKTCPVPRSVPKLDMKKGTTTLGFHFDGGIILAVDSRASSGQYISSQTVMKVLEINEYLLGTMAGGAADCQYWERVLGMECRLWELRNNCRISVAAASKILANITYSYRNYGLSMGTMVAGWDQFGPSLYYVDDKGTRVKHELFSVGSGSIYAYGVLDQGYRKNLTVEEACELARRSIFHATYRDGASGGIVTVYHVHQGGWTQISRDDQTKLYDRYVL
Briefly: Trypanosoma cruzi proteasome chymotrypsin-like activity (TcProtChymo) assay. Note: in the data most compounds retested in dose-response had high values. The conditions noted are these: 9.37 µM. Format: functional.

The species entered for the next test is Homo sapiens. Description: To identify inhibition of the IFN signalling (Jak-Stat) pathway via expression of an eGFP reporter gene under the control of an IFN-stimulated response element (ISRE) containing MxA promoter. The class given is functional. As to conditions: 30 µM. In general terms: A reporter such as luciferase makes a cellular process visible.
Test [7] addresses T4, Tyrosyl-tRNA synthetase, putative (Trypanosoma cruzi (strain CL Brener)) (UniProt Q4DSP6).
T4 sequence (whole entry): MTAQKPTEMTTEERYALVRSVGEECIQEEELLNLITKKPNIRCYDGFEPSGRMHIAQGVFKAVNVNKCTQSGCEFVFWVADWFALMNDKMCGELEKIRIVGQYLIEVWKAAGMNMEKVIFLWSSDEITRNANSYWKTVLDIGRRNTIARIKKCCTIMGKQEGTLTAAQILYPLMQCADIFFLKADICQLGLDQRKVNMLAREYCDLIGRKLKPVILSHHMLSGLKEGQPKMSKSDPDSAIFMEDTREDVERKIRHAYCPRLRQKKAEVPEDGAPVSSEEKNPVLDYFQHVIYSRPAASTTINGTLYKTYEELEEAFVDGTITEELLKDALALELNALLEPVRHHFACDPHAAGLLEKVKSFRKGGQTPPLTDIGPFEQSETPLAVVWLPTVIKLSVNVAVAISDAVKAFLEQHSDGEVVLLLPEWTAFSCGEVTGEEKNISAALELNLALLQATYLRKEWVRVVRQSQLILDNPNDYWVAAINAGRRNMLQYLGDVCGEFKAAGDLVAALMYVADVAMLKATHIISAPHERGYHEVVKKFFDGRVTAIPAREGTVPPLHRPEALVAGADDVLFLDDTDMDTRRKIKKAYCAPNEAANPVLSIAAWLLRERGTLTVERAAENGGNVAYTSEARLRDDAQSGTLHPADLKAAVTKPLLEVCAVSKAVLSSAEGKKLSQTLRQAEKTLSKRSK
Briefly: Trypanosoma cruzi tyrosyl tRNA synthetase (TcYRS) _High Tyrosine SOP. Note: in the data most compounds retested in dose-response had high values. The class given is functional. As to conditions: 30 µM.

The target of test [8] is T4, Tyrosyl-tRNA synthetase, putative (Trypanosoma cruzi (strain CL Brener)). Description: Trypanosoma cruzi tyrosyl tRNA synthetase (TcYRS) SOP. The class given is functional. As to conditions: 30 µM.
The target in test [9] is Chromo domain-containing protein 1 (Saccharomyces cerevisiae (strain ATCC 204508 / S288c) (Baker's yeast)) (UniProt P32657). Briefly: ScCHD-1 Enzyme Inhibition Assay. Note: in the data most compounds retested in dose-response had high values. Format: functional. The conditions noted are these: 30 µM.

Each structure is given as a SMILES string. For some of these results: Potency and affinity values are given separately.

Protein translocase subunit SecA (Escherichia coli (strain K12)), sequence (P10408 whole entry): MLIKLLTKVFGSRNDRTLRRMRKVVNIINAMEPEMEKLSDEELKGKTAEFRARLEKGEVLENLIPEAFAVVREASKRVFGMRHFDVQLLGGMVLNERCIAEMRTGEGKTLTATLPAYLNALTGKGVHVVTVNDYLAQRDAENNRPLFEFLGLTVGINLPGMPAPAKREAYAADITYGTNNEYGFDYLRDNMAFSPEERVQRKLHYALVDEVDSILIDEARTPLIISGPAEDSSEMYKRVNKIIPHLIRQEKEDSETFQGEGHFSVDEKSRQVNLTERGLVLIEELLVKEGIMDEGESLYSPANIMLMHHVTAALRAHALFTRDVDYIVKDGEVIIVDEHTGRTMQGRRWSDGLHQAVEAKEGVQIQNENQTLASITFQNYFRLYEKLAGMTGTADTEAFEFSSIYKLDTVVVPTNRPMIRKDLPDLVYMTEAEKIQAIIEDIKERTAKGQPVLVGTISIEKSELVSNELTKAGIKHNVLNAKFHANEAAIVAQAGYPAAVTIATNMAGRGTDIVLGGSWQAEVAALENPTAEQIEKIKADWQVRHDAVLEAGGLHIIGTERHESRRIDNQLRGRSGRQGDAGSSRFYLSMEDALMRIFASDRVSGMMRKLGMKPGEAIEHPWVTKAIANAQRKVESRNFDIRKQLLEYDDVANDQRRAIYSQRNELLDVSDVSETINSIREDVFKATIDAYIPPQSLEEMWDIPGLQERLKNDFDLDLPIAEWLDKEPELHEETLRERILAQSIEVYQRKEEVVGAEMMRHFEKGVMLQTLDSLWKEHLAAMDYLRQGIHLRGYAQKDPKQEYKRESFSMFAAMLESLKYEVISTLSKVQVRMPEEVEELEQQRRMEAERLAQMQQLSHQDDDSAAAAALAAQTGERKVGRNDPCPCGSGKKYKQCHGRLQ
Chromo domain-containing protein 1 (Saccharomyces cerevisiae (strain ATCC 204508 / S288c) (Baker's yeast)), sequence (P32657 whole entry, the tested form may be a part): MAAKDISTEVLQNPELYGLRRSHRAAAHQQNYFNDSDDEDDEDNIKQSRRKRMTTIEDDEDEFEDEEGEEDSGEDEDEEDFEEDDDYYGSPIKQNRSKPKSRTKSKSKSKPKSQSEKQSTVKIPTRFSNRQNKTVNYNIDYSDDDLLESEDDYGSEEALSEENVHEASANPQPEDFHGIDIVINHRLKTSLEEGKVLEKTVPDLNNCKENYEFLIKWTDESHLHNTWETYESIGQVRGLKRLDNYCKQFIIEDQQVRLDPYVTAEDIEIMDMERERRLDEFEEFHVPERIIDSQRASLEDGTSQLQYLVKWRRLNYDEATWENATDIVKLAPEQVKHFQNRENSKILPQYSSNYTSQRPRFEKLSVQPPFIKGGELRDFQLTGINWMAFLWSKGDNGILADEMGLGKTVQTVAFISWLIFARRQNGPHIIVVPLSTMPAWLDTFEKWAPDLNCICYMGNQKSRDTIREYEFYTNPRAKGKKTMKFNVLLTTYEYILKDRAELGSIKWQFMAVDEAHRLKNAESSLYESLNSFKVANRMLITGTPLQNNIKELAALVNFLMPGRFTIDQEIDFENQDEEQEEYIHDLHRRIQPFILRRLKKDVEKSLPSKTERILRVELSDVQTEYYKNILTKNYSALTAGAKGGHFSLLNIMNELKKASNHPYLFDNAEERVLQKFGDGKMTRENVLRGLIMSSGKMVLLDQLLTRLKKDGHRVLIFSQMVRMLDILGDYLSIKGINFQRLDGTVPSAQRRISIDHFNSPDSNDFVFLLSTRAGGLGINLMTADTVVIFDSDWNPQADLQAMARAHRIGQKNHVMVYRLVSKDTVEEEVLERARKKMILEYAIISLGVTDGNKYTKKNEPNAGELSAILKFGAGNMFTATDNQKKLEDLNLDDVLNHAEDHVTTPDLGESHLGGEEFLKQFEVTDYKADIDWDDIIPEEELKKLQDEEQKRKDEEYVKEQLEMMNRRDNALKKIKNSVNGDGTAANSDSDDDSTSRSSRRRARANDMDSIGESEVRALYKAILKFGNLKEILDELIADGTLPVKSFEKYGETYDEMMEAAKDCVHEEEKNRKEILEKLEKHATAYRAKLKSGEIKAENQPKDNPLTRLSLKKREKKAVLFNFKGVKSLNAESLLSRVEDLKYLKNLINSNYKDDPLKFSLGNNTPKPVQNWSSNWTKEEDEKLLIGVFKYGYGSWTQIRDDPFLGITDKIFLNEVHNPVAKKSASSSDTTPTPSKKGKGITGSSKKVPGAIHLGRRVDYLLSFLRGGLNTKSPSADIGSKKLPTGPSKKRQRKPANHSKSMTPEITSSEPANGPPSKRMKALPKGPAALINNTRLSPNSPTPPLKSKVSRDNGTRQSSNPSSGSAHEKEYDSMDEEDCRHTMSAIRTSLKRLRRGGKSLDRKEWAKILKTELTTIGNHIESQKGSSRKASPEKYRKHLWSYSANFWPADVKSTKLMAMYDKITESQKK
Sialic acid-binding Ig-like lectin 9 (Homo sapiens), sequence (Q9Y336 whole entry): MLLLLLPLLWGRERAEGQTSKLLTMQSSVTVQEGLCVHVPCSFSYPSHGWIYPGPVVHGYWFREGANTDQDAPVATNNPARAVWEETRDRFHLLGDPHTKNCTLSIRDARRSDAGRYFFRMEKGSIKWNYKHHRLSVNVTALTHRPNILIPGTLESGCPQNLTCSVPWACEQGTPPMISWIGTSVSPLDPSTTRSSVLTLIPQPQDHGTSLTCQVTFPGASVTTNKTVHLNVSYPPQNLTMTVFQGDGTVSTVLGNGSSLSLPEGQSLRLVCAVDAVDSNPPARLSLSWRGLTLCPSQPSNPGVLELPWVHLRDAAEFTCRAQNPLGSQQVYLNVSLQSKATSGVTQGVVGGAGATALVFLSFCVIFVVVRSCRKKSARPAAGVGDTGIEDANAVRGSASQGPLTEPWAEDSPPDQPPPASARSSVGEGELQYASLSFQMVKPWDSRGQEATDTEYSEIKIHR

For `O=C(NCc1csc(Br)c1)c1ccc(=O)[nH]n1`, the Percent Effect in test [1] was -0.0216%; in test [2], 6.33%; in test [3], 0.358%; in [4] it was -1.84%; in the test with Trypanosoma cruzi, -3.18%; in [5] it was 4.95%. In addition, the Percent Effect was 6.86% in test [6]; 13.1% in the test filed under Homo sapiens; 4.17% in test [7]; -10.1% in [8]; -8.89% in [9].

As for `CC(C)(C)c1cnc(CN2CCC[C@H]2CO)o1`, the Percent Effect in [1] is -1.75%; in [2], -5.2%; in test [3] it was 4.08%; in [4] it was 12.3%; in the test with Trypanosoma cruzi, 5.62%; in test [5] it was -0.712%. Further, the Percent Effect is -1.01% in [6]; -3.74% in the test listed under Homo sapiens; 7.77% in test [7]; 9.76% in test [8]; -5.64% in [9].

On to `CCc1noc(C(C)N2CCN(Cc3nc(C)c(C)o3)CC2)n1` (stereo unspecified), for which the Percent Effect was -2.85% in test [1]; 0% in test [2]; 6.83% in test [3]; 1.87% in test [4]; -6.39% in the test on Trypanosoma cruzi; -0.766% in test [5]. Besides, the Percent Effect in test [6] was 0.668%; in the test listed under Homo sapiens, 20.8%; in [7], -5.39%; in test [8], -7.32%; in test [9], 2.3%.

`COc1ncccc1CN1CCn2c(Cn3cncn3)cnc2C1`: the Percent Effect in test [1] was -1.73%; in test [2] it was 18.7%; in test [3] it was 0.535%; in test [4], -13.2%; in the test with Trypanosoma cruzi it was -2.76%; in test [5], 2.1%. Besides, the Percent Effect in test [6] is 8.19%; in the test listed under Homo sapiens, -1.48%; in [7], 0%; in test [8], 6.41%; in test [9], -3.83%.

On to `Cc1nc(C)n(C2CCCN(C(=O)CCc3ccncc3)C2)n1` (stereo unspecified), for which the Percent Effect was -5.25% in test [1]; 16.2% in test [2]; 0.169% in test [3]; 8.78% in [4]; 2.34% in the test with Trypanosoma cruzi; 4.17% in [5]. Besides, the Percent Effect in [6] is 6.34%; in the test filed under Homo sapiens, 0.916%; in [7], 12.9%; in test [8], 11%; in test [9] it was -8.81%.

With `O=C(NCc1cc[nH]n1)N1CCN(c2ccccc2Cl)CC1`, the Percent Effect in test [1] was -5%; in [2], 23.7%; in test [3], -1.65%; in test [4], 3.62%; in the test on Trypanosoma cruzi, 1.96%; in test [5], -0.719%. Besides, the Percent Effect is 14.1% in test [6]; 15.6% in the test filed under Homo sapiens; 7.39% in test [7]; 18.5% in [8]; -10.1% in test [9].

As to `Cc1nocc1C(=O)N1CCc2c(CN(C)C(C)C)n[nH]c2C1`, the Percent Effect in test [1] was 1.54%; in test [2], 11%; in [3], -4.98%; in [4], 8.21%; in the test with Trypanosoma cruzi, 3.77%; in [5], -0.798%. For the same molecule, the Percent Effect was 20.3% in [6]; 21% in the test listed under Homo sapiens; 5.21% in test [7]; 13.6% in test [8]; -3.84% in test [9].

As to `CC(C)S(=O)(=O)NCC1CCCN(C(=O)c2ccc3c(c2)OCCO3)C1` (stereo unspecified), the Percent Effect is -6.68% in test [1]; 5.48% in test [2]; 3.11% in [3]; -9.4% in test [4]; 0.196% in the test with Trypanosoma cruzi; 0% in test [5]. Moreover, the Percent Effect in test [6] is 7.81%; in the test filed under Homo sapiens it was 5.65%; in [7], -1.07%; in [8], 5%; in test [9], -3.79%.

`Cn1ccc(C(=O)N2CCC[C@]3(C[C@@H](OCc4ccccn4)CO3)C2)n1`: the Percent Effect was -3.65% in test [1]; 13.5% in [2]; 2.83% in test [3]; -1.64% in test [4]; -2.64% in the test with Trypanosoma cruzi; 8.6% in test [5]. Further, the Percent Effect in test [6] was 15.1%; in the test listed under Homo sapiens, 2.73%; in test [7], 8.65%; in [8], 17.9%; in test [9], -1.5%.

Turning to `Cc1ccc(CC(=O)N2CSCC2C(=O)N(C)Cc2ccco2)o1` (stereo unspecified), the Percent Effect in [1] was -2.18%; in [2] it was 2.63%; in [3], 17.7%; in [4] it was -8.06%; in the test with Trypanosoma cruzi it was -2.89%; in test [5], 3.24%. Besides, the Percent Effect in test [6] is 7.02%; in the test filed under Homo sapiens it was -5.97%; in test [7], 3.45%; in test [8], 1.24%; in test [9] it was -0.996%.

Regarding `Cc1c(C2CCCN(C(=O)Cc3ccccn3)C2)n2c(nc1=O)CCC2` (stereo unspecified), the Percent Effect in [1] was -4%; in [2] it was 12.2%; in test [3] it was 4.92%; in test [4], -3.29%; in the test with Trypanosoma cruzi it was -5.53%; in test [5], 0.696%. The Percent Effect in [6] is 15.3%; in the test listed under Homo sapiens, 14.5%; in [7], 6.45%; in [8], 6.49%; in test [9], -11.6%.
